The results in this text go back to PubChem BioAssay AID504340 (NMMLSC, 2011).

Values joined by “and” are separate entries in the source; they are usually repeats but may differ in a detail not shown here. Equal values may be shown once. Unmarked numbers belong to inactive results. Active and inactive are the calls of the source.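 Rule for the calls: active = GFP response above 150% of the DMSO control; inconclusive = Under 70 cell events counted for a yeast strain; inactive = the rest.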

The test can be described thus: yeast TOR pathway CIT2-GFP reporter retest – flow cytometry, third cherry pick, single plex, confirmation (AID 504340).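 Note: median GFP fluorescence over all cells with no mother versus daughter split; sample signal as a ratio to the plate DMSO mean so 100% equals DMSO.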 The note with it: S. cerevisiae CIT2-GFP strain, 3 h, at 10 µM, stronger effect = higher value.
In the case of `COCCCNc1nc(N)c([N+](=O)[O-])c(Nc2ccccc2OC)n1`, the GFP response vs DMSO was 107%. The same measure for `O=C(O)c1ccccc1-c1ccccc1C(=O)Nc1ccc(-c2nc3cc(Cl)ccc3o2)cc1`: 99.3%. Consider `CC(=O)Nn1cnc2c(c1=O)C1(CCCCC1)Cc1ccccc1-2`, for which the GFP response vs DMSO is 112%.

With `O=C(Nc1ccc(-c2nc3ccccc3o2)cc1)c1cccnc1`, the GFP response vs DMSO was 96.1%. Then `Nc1c(C(=O)O)ccc2c1C(=O)c1ccccc1C2=O`, with 101%. The same measure for `CCCCC(=O)NCCc1cc2c(OC)ccc(OC)c2[nH]c1=O`: 96.1%; for `CN1CCN(C(=O)c2cc(COc3ccc(F)cc3Cl)on2)CC1c1ccccc1` (centres undefined): 106%. Then `O=C(N/N=C/c1ccccc1O)c1cccc2ccccc12`, with 92.8%.

Take `Cc1ccc(-c2cc(C(F)F)nc(S(C)(=O)=O)n2)cc1`: the GFP response vs DMSO is 91.2%. With `O=C(O)CCS(=O)(=O)c1nc(-c2cccs2)cc(C(F)(F)F)n1`, the GFP response vs DMSO is 106%.

As to `COc1ccc(-c2cc(C(F)(F)F)nc(S(C)(=O)=O)n2)cc1OC`, the GFP response vs DMSO was 112% and 109%. The same measure for `CCC(C)Nc1nc(N)c([N+](=O)[O-])c(Nc2cc(OC)ccc2OC)n1` (centres undefined): 101%. The same measure for `CC(C)Nc1ncnc2ccc(Br)cc12`: 96.1%; for `CSc1nc(Nc2ccc(Cl)cc2)c(C#N)c(=O)[nH]1`: 104%; for `Nc1c(O)ccc2c1C(=O)c1ccccc1C2=O`: 99.3%. On to `CC(=O)Nc1ccc(-c2nc3cc(Cl)ccc3o2)cc1`, for which the GFP response vs DMSO is 91.2%. As to `CS(=O)(=O)c1nc(-c2ccc(F)cc2)cc(C(F)(F)F)n1`, the GFP response vs DMSO was 107%. The same measure for `Cc1nc(Nc2ccc(Br)cc2Br)c([N+](=O)[O-])c(=O)[nH]1`: 103%. As to `COCC(C)NC(=O)CCS(=O)(=O)c1nc(-c2ccc(OC)cc2)cc(C(F)(F)F)n1` (centres undefined), the GFP response vs DMSO is 103% and 92.8%.

In the case of `Cc1ccc2c(Cl)cc(Cl)c(O)c2n1`, the GFP response vs DMSO is 138%.

For `Cn1c(NCCCO)nc2c(c1=O)C1(CCCCC1)Cc1ccccc1-2`, the GFP response vs DMSO was 117%. The same measure for `Oc1c(Br)cc(Br)c2cccnc12`: 189% (active); for `COc1ccc(Nc2nc(NN)nc(C)c2[N+](=O)[O-])cc1`: 94.5%; for `COc1ccccc1Nc1nc(NCC(C)C)nc(N)c1[N+](=O)[O-]`: 114%. On to `COc1cccc(NC(=O)CC(C)=O)c1`, for which the GFP response vs DMSO was 106%. Then `CNc1cccc2c1C(=O)c1ccccc1C2=O`, with 104%. Consider `CCN(CC)C(=O)Oc1cc(=O)n(C)c2ccccc12`, for which the GFP response vs DMSO was 101%. The same measure for `C=CCNc1nc(N)c([N+](=O)[O-])c(Nc2ccccc2OC)n1`: 127%; for `Oc1c(I)cc(Cl)c2cccnc12`: 182% (active); for `Cc1ccc2c(Cl)cc(Cl)c(OCC(=O)O)c2n1`: 109%. Consider `Cc1nc(Nc2ccc(Cl)cc2)c(C#N)c(=O)[nH]1`, for which the GFP response vs DMSO is 107%. Then `COc1cccc(N/C=C/C(=O)c2ccc(C)cc2)c1`, with 92.8%. The same measure for `COc1cccc(N/C=C/C(=O)c2ccc(Cl)cc2)c1`: 107%. The same measure for `CC(=O)C(CC(=O)N1CCCC1)C(=O)Nc1ccc(Cl)cc1` (centres undefined): 109%; for `O=C(Nc1ccccc1)ON=C1c2ccccc2-c2ccccc21`: 112%; for `OCc1ccc(O)c2ncccc12`: 91.2%. With `Oc1ccc(F)c2cccnc12`, the GFP response vs DMSO was 101%.

On to `OCc1ccnc2c(O)cccc12`, for which the GFP response vs DMSO is 94.5%. The same measure for `Cc1ccc(C)c(Nc2ncnc(N)c2[N+](=O)[O-])c1`: 104%.
